Many of the other results were omitted from the sample, so hits are more common in it than they were.
VACV E9 pol inh: inhibitors of vaccinia virus processive DNA synthesis (E9 polymerase) | in vitro processive DNA synthesis, absorbance read-out; hits give low values | normalized absorbance, % (concentration not given with the values) | 0.94% of 46,000 active | AID 493162; in the data active = normalized absorbance mostly below about 85%, no sharp cut-off; inactive = mostly above about 86%
* = called active by the depositor.

How did O=C(NCCCN1CCCC1)c1cc2c(Cl)nc3ccccc3c2s1 do in these assays?
VACV E9 pol inh: 33*

How did CN1CCN(C(=O)COc2cc(=O)n(C)c3ccccc23)CC1 do in these assays?
VACV E9 pol inh: 85

Results for Cc1ccc(OCC(=O)Nc2ccccc2C(N)=O)cc1 ?
VACV E9 pol inh: 99

What do the screens show for `O=C(Cc1nc(=O)c2ccccc2s1)Nc1ccccc1`?
VACV E9 pol inh: 108

Results for CC(N)Cc1ccc2c(c1)OCO2 (stereo unspecified) ?
VACV E9 pol inh: 98

Results for COc1ccc(OC)c(-c2n(C)c3ccccc3[n+]2C)c1 ?
VACV E9 pol inh: 75

What do the screens show for `O=C(CCC(=O)c1ccccc1)NCc1ccccc1`?
VACV E9 pol inh: 67*

Results for O=C(O)COc1ccc2c(-c3ccccc3)cc(=O)oc2c1 ?
VACV E9 pol inh: 102

How did CCN1/C(=C\C=C\C(=O)c2ccccc2OC)Sc2ccccc21 do in these assays?
VACV E9 pol inh: 111

How did CCCCn1nnc2c(=O)oc3ccccc3c21 do in these assays?
VACV E9 pol inh: 100

What do the screens show for `CSc1[nH]c(=O)[nH]c(=O)c1C#N`?
VACV E9 pol inh: 100

What do the screens show for `CC(=O)Oc1c(Sc2ccccc2)c(C)nn1C(C)(C)C`?
VACV E9 pol inh: 83*

Results for CCSC1=NCCN1S(C)(=O)=O ?
VACV E9 pol inh: 98

How did OC(CN(Cc1ccccc1)Cc1ccccc1)Cn1c2ccccc2c2ccccc21 (stereo unspecified) do in these assays?
VACV E9 pol inh: 101

How did CCOC(=O)c1ccc(NC(=O)c2ccc(Cl)cc2)cc1 do in these assays?
VACV E9 pol inh: 99

Results for Nc1ccccc1SCC(=O)N1CCc2ccccc21 ?
VACV E9 pol inh: 79*

Results for CC1CN(C(=O)C2CCC2)CC(C)O1 (stereo unspecified) ?
VACV E9 pol inh: 106

Results for CCC1CSC(Nc2cccc(C(F)(F)F)c2)=N1 (stereo unspecified) ?
VACV E9 pol inh: 98

Results for COc1ccc2nc(N=C(N)N)nc(C)c2c1 ?
VACV E9 pol inh: 36*

How did O=C(O)c1ccc(CN2C(=O)CSC2=S)cc1 do in these assays?
VACV E9 pol inh: 84

How did COc1ccc(CSC2=C(C#N)C(=O)NC3(CCCCC3)S2)cc1 do in these assays?
VACV E9 pol inh: 71*

What do the screens show for `S=c1[nH]c(=S)c2cnc(N3CCc4ccccc43)nc2[nH]1`?
VACV E9 pol inh: 98

What do the screens show for `CCOc1cccc(=O)c2c(C)n(-c3ccc(OC)cc3)c(C)c12`?
VACV E9 pol inh: 98

Results for O=c1oc2cc(O)ccc2cc1-c1nc2ccccc2s1 ?
VACV E9 pol inh: 97

What do the screens show for `COc1ccc(C(=O)CSc2nnc(-c3ccco3)c(-c3ccco3)n2)cc1`?
VACV E9 pol inh: 68*

What do the screens show for `CCN1/C(=c2/sc3nc4ccccc4n3c2=O)Sc2ccc(OC)cc21`?
VACV E9 pol inh: 99

What do the screens show for `Cc1nc2nc[nH]n2c(=O)c1NS(C)(=O)=O`?
VACV E9 pol inh: 100

Results for COC(=O)Nc1sc(-c2ccc(Cl)cc2)nc1-c1cccs1 ?
VACV E9 pol inh: 88

How did O=C1N=C(c2ccccc2)O/C1=C\C=C\c1ccccc1 do in these assays?
VACV E9 pol inh: 114

Results for N#Cc1ccc(CSc2ccc(Cl)cc2)cc1 ?
VACV E9 pol inh: 100

Results for Fc1ccc(C2Nc3ccc(OC(F)(F)F)cc3C3C=CCC32)cc1 (stereo unspecified) ?
VACV E9 pol inh: 97

What do the screens show for `CCN(CC)CCOc1ccc2c(c1)C(=O)c1cc(OCCN(CC)CC)ccc1-2`?
VACV E9 pol inh: 30*

How did O=C(/C=C/c1ccc2c(c1)OCO2)OCc1ccccc1 do in these assays?
VACV E9 pol inh: 99

What do the screens show for `CN(C)Cc1c2ccccc2cc2ccccc12`?
VACV E9 pol inh: 47*

How did N#Cc1nc(-c2ccccc2)oc1NCCN1CCCCC1 do in these assays?
VACV E9 pol inh: 101

What do the screens show for `Nc1nccc(-c2ccc(Oc3ccc(Cl)cc3)cc2Cl)n1`?
VACV E9 pol inh: 76*

Results for CC(C)NC(=O)C1CN(S(=O)(=O)c2ccccc2)CCN1S(=O)(=O)c1ccccc1 (stereo unspecified) ?
VACV E9 pol inh: 100

How did CC(=O)Nc1ccc(NC(=O)CCC(=O)c2ccccc2)cc1 do in these assays?
VACV E9 pol inh: 100

What do the screens show for `CCOC(=O)c1c(C)n(-c2ccc(OC)cc2)c2ccc(OC)cc12`?
VACV E9 pol inh: 100

How did COc1ccc(C2=C(C#N)C(=O)OC2)cc1 do in these assays?
VACV E9 pol inh: 90

What do the screens show for `COc1c(C=O)c(O)cc2c1C(=O)c1ccccc1C2=O`?
VACV E9 pol inh: 100

What do the screens show for `CCN(CC)C(=O)C1c2ccccc2C(=O)N2CCc3cc(OC)c(OC)cc3C12` (stereo unspecified)?
VACV E9 pol inh: 104

What do the screens show for `O=C(OCc1cccs1)C1CCCCC1`?
VACV E9 pol inh: 104

Results for COc1cc(CNCc2cccnc2)ccc1OCc1ccccc1 ?
VACV E9 pol inh: 108

What do the screens show for `O=C(O)c1ccc2c(c1)NC(=O)C(CSCc1ccccc1Cl)N2` (stereo unspecified)?
VACV E9 pol inh: 39*

How did Nc1sc2c(c1C(=O)Nc1cccc(Cl)c1)CCCCC2 do in these assays?
VACV E9 pol inh: 99

What do the screens show for `CCOC(=O)Cn1c2ccc(Cl)cc2c2nc3ccccc3nc21`?
VACV E9 pol inh: 109

Results for Nn1c(SCC(=O)NC2CCCCC2)nnc1C(F)(F)F ?
VACV E9 pol inh: 101

What do the screens show for `CCc1cccc(NC(=O)C2CCN(Cc3cnn(-c4ccccc4)c3-n3cccc3)CC2)c1`?
VACV E9 pol inh: 92

How did O=C(O)c1ccccc1SCC(=O)N1CCCC1 do in these assays?
VACV E9 pol inh: 90

How did O=C(Cc1ccccc1)N1CCN=C1SCc1ccccc1 do in these assays?
VACV E9 pol inh: 103

How did O=C1CNC(=O)N1/N=C/c1cccc2ccccc12 do in these assays?
VACV E9 pol inh: 100

How did C=C1N(c2ccccc2)C(=O)OC1(C)C do in these assays?
VACV E9 pol inh: 96

Results for CC(C)C(=O)Nc1ccccc1-c1nc2ccccc2[nH]1 ?
VACV E9 pol inh: 94

How did CN(C)/C=C/C=C1\N=C(c2ccccc2)OC1=O do in these assays?
VACV E9 pol inh: 103

How did CCOC(=O)COc1nc(-c2ccccc2)nc2ccccc12 do in these assays?
VACV E9 pol inh: 98

Results for CCCC1c2ccc(C)n2CCN1C(=O)NCc1ccccc1 (stereo unspecified) ?
VACV E9 pol inh: 103

Results for Cc1ccc2c(c1)c1nc3ccccc3nc1n2CC(=O)O ?
VACV E9 pol inh: 75

How did COc1ccc(-c2cc(NC(=O)Nc3ccccc3)n(-c3ccccc3)n2)cc1 do in these assays?
VACV E9 pol inh: 100

How did CC(C)n1c(=O)c2sccc2n2c(=S)sc(-c3ccccc3)c12 do in these assays?
VACV E9 pol inh: 99

Results for CCCn1c2ccccc2c2nnc(SCCCC(=O)c3ccc4c(c3)OCCO4)nc21 ?
VACV E9 pol inh: 104

How did CC1CCCC(C)N1C(=O)CCC(=O)O (stereo unspecified) do in these assays?
VACV E9 pol inh: 100

Results for Cc1ccc2oc(-c3ccccc3)cc(=NCCN3CCOCC3)c2c1 ?
VACV E9 pol inh: 72*

Screens from PubChem.
